Source: PubChem
Sampled rows, rich in hits. Any-hit rate of the full collection: about 21%.
Pf growth 48h: inhibits P. falciparum growth in the first generation, 48 h; Potency, µM (top dose mostly 28.7 µM), inactives show top-dose activity change, negative = inhibition, actives largely listed as inhibitors; hit rate 5.9% among 310,000; P. falciparum luciferase growth in erythrocytes, 48 h; further: potency means the concentration at half of the fitted maximal effect; on the % scale 0 is the no-effect control and ±100 the full control effect
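Luciferase-expressing P. falciparum in infected erythrocytes (2% hematocrit, 0.1% parasitemia final) in RPMI 1640/0.5% Albumax were exposed to compound for 48 hours at 37 C, 5% CO2; growth read as luminescence.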
SARS PLP yeast: inhibitors of SARS-CoV papain-like protease in yeast; S. cerevisiae expressing SARS-CoV PLpro, growth rescue; Potency, µM (highest dose often 32.9 µM), without a hit: at the top dose activity, positive = growth rescue, hits mostly activators; hit rate 0.19% among 330,000; AID 485353; calls by dose curve; further: potency means the concentration at half of the fitted maximal effect; 0% is about no effect; nearly all actives have a fitted effect of over 55% in size
Shiga toxin inh: Shiga toxin inhibition. Vero cells, Shiga toxin protein synthesis inhibition reporter. inhibition, % at 38.7 µM. hit rate 9.2% among 290,000. AID 2315; in the data active means inhibition mostly above about 28%, no sharp cut-off; inactive means mostly below about 43%; further: 0% is about no effect
CHX counter: counter-screen for Shiga toxin inhibitors: cycloheximide protein synthesis inhibition; AID 2314; hit rate 12% among 300,000; cell reporter, cycloheximide protein synthesis inhibition counterscreen; max response, %; in the data active means max response mostly above about 13%, no sharp cut-off; inactive means mostly below about 14%; further: read at 38.3 µM for the half of the compounds with a filed dose; 0% is about no effect
NS1 function inh: inhibitors of influenza NS1 protein function | Potency, µM (doses to about 46.1 µM), inactives show at the highest dose activity, positive = more growth | hit rate 0.4% among 270,000; calls by dose curve; further: potency means the concentration at half of the fitted maximal effect; actives are rising curves; nearly all actives have a fitted effect of over 50% in size
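OD600 was taken as the measure of yeast growth restored by compound in an NS1-expressing S. cerevisiae strain. Cells had been washed out of glucose medium and diluted 1:100 into galactose -URA medium, pH 6.0.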
Pf growth 96h: P. falciparum growth inhibition at 96 hours. Potency, µM (top dose mostly 28.7 µM), without a hit: top-dose activity change, negative = inhibition, most hits filed as inhibitors. AID 504834. P. falciparum luciferase reporter growth, 96 h. hit rate 6.9% among 320,000; further: potency means the concentration at half of the fitted maximal effect; on the % scale 0 is the no-effect control and ±100 the full control effect
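Erythrocytes infected with luciferase-expressing P. falciparum were dispensed at 2% hematocrit and 0.05% parasitemia (final), then incubated with compounds 96 hours at 37 C in 5% CO2. Luminescence after detection reagent addition reported growth.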
An asterisk follows results filed as active; ? = inconclusive; . = not tested or not shown; [ ] = dose if it differs, or a comment. Unless noted, the call rests on the fitted dose curve; in most records, active means well fitted inhibition curve with a large enough effect; inconclusive means small, poorly fitted or top-dose-only effect, or another doubt; inactive means no such curve, though single readings can be large or run the other way.

SMILES	Pf growth 48h	SARS PLP yeast	Shiga toxin inh	CHX counter	NS1 function inh	Pf growth 96h
CCCN(CC(=O)Nc1ccccc1C)C(=O)c1ccc2ccccc2n1	-5%	-2%	.	.	.	5%
Cc1ccc(N2C(=O)N(CC(=O)Nc3ccccc3C)C(=O)C2C)cc1 (stereo unspecified)	11%	-6%	18*	20*	0%	-15%
O=C(NC(=S)Nc1ccc(N2CCCCC2)cc1)c1ccco1	144%	-2%	92*	39*	-1%	14%
CC[C@H](C)[C@H](NC(=O)[C@H](Cc1ccc(O)cc1)NC(=O)[C@H](Cc1cnc[nH]1)NC(=O)[C@H](CCCNC(=N)N)NC(=O)[C@H](CC(C)C)NC(=O)[C@H](C)NC(=O)[C@H](CO)NC(=O)[C@H](Cc1ccc(O)cc1)NC(=O)[C@H](Cc1ccc(O)cc1)NC(=O)[C@H](CCCNC(=N)N)NC(=O)[C@H](C)NC(=O)[C@H](CCSC)NC(=O)[C@H](CC(=O)O)NC(=O)[C@H](CCC(=O)O)NC(=O)[C@H](C)NC(=O)[C@@H]1CCCN1C(=O)[C@H](C)NC(=O)[C@H](CC(=O)O)NC(=O)[C@H](CCC(=O)O)NC(=O)CNC(=O)[C@@H]1CCCN1C(=O)[C@H](CC(N)=O)NC(=O)[C@H](CC(=O)O)NC(=O)[C@@H]1CCCN1C(=O)[C@H](CCCCN)NC(=O)[C@H](CO)NC(=O)[C@@H]1CCCN1C(=O)[C@@H](N)Cc1ccc(O)cc1)C(=O)N[C@@H](CC(N)=O)C(=O)N[C@@H](CC(C)C)C(=O)N[C@@H](CC(C)C)C(=O)N[C@H](C(=O)N[C@@H](CCCNC(=N)N)C(=O)N1CCC[C@H]1C(=O)N[C@@H](CCCNC(=N)N)C(=O)N[C@@H](Cc1ccc(O)cc1)C(N)=O)[C@@H](C)O	.	.	17	8	.	.
Cc1ccc(NC(=O)CNC(c2ccccc2)c2ccccc2)c(F)c1	-25%	-7%	2	-2	-21%	?
CN1CC(=O)NC1=NC(=O)C12CC3CC(CC(C3)C1)C2	?	10%	-9	-2	-10%	12µM*
Cc1nc(CS(=O)c2ccccc2)cc(N2CCOCC2)n1 (stereo unspecified)	?	0%	-15	-4	3%	8.3µM*
CC(C)C(C(=O)O)N1C(=O)/C(=C/c2ccc(Br)cc2)SC1=S (stereo unspecified)	.	.	21*	27*	.	.
CCOC(=O)c1cnn(-c2cccc(Cl)c2)c1N	55%	-3%	61*	34*	-12%	27%
Cc1ccc(/C=N/NC(=O)c2ccc(Br)o2)s1	31%	-28%	82*	43*	-12%	29%
COc1cccc(C2N(c3ccc(Cl)cc3)C(=O)C3CCCN32)c1 (stereo unspecified)	-3%	-10%	-3	-1	-28%	5.2µM*
O=C(NCCCc1nc2ccccc2[nH]1)c1cccs1	-9%[5.75 µM]	1%	7	3	.	12%
CCN(c1ccccc1)S(=O)(=O)c1ccc(NN)nc1	13µM*	4%	.	.	.	?
Cc1cccc2sc(NC(=O)CSc3cn[nH]n3)nc12	19%	-1%	27	1	-3%	37%
CC(=O)Nc1cccc(NC(=O)Nc2ccc(C)c(Cl)c2)c1	30%	-1%	48*	30*	5%	30%
CC(C)(C)NC(=O)Cn1cc(C#N)c2cc(Br)ccc21	5.9µM*	4%	-15	-2	5%	.
O=C(NC12CC3CC(CC(C3)C1)C2)c1ccc(Br)o1	?	2%	-2	7	-10%	?
Nc1nnnn1/N=C/c1ccc(F)cc1	-10%[0.00184 µM]	0%	-4	6	8%	-7%
Cc1nn2c(N3CCN(C(=O)c4ccco4)CC3)cc(C(C)(C)C)nc2c1-c1ccccc1	?	-2%	-17	-8	-108%	4.7µM*
O=C(N/N=C/c1ccccc1[N+](=O)[O-])c1ccc2nc[nH]c2c1	?	0%	32	18*	4%	?
O=C(O)c1cc(-c2ccc(/C=N/Nc3ccc([N+](=O)[O-])cn3)o2)ccc1Cl	1%	-1%	-11	8	.	0%
COc1cc(NC(=O)CSc2nc(C)cs2)cc(OC)c1	-16%	3%	5	9	-8%	5%
O=C(Nc1ccc2c(c1)OCO2)c1c[nH]c(=O)n(-c2ccc(F)cc2)c1=O	?	-6%	19	16*	3%	?
O=c1[nH]c(=S)[nH]c(O)c1N=Nc1cc2c(cc1[N+](=O)[O-])OCO2	19%	7%	-11	-2	.	35%
CC1CCCN(C(=S)Nc2ccc(F)cc2)C1 (stereo unspecified)	1%	2%	9	7	-3%	-11%[5.75 µM]
SMILES	Pf growth 48h	SARS PLP yeast	Shiga toxin inh	CHX counter	NS1 function inh	Pf growth 96h
CCOc1ccc(NC(=O)CSc2nnnn2C2CCCC2)cc1	27%	3%	-7	10	11%	-3%
COc1ccc(C2=NOC(CNC(=S)N3CCOCC3)C2)cc1 (stereo unspecified)	67%	1%	57*	34*	1%	154%
O=C(Nc1cccnc1)c1cccnc1	18%	4%	3	-1	9%	12%
O=C(NCC(=O)N1CCN(c2ccccc2O)CC1)c1ccc(Br)o1	-5%	3%	.	.	.	-16%
COc1ccc(C(=O)NC(C)c2nc3ccccc3n2C)cc1OC (stereo unspecified)	-1%	3%	3	4	-6%	-7%
Cc1cc(S(=O)(=O)Cc2noc(-c3c(C)noc3C)n2)c(C)cc1Cl	-11%	0%	19	-2	-3%	-20%
COc1cc(NC(=O)c2ccc3snnc3c2)cc(OC)c1	72%	-1%	23	29*	2%	73%
O=C(Nc1ccncc1)C1CCN(S(=O)(=O)c2c(Cl)cccc2Cl)CC1	-24%	-5%	.	.	.	?
COc1cc([N+](=O)[O-])ccc1NC(=S)Nc1cc(C(=O)OC(C)C)cc(C(=O)OC(C)C)c1	?	3%	-2	-2	-8%	?
CCn1c2ccccc2c2cc(NC(=O)COC(=O)c3cc(Cl)c(N)cc3OC)ccc21	-25%	0%	16	-2	3%	35%
COc1cc(OC)cc(C(=O)Nn2cnnc2)c1	5%	1%	-2	-3	4%	8%
COC(=O)c1ccc(NC(=O)CSc2nnc(-c3cccnc3)o2)cc1	43%	-6%	.	.	.	0%
CC(C)(C)[C@H]1C=C(C(=O)N2CCN(Cc3ccc4c(c3)OCO4)CC2)O[C@@H](OCc2ccc(CO)cc2)C1	10µM*	0%	-9	-2	-12%	?
CCNc1nc(N2CCCC2)nc(N2CCCC2)n1	12µM*	-1%	33	6	-7%	5%
CCC(Oc1ccccc1)C(=O)Nc1cc(C(F)(F)F)ccc1N1CCOCC1 (stereo unspecified)	1.7µM*	0%	.	.	.	1.5µM*
O=C(NC(=S)NCC1CCCO1)c1ccco1 (stereo unspecified)	-9%	3%	16	16	8%	7%
OC1CN=C2C=CC=CN2C1 (stereo unspecified)	-5%	-3%	-18	-2	-1%	?
O=C(Nc1cccc(Cl)c1)C1C2CCC3C(CCC21)C3(Cl)Cl (stereo unspecified)	9.3µM*	-17%	-11	13	12%	?
CC(C)Cc1ccc(/C=C/C(=O)N2CCOCC2)cc1	241%	-6%	56*	46*	.	269%
O=C(CCSCc1ccc(Cl)cc1)NCc1cccs1	13%	-12%	16	-2	.	-1%
O=C(O)COc1ccccc1/C=C1\SC(=Nc2ccc(F)cc2)N(c2ccc(F)cc2)C1=O	10µM*	0%	5	2	13%	?
COc1ccc(/C=C/C2=Nc3ccccc3NC(C)(C)C2)cc1OC	?	-2%	59*	42*	-6%	?
O=C(Nc1nccs1)c1ccc(CSc2ccccc2)o1	53%	23%	107*	58*	-18%	?
